# Results reported in ChEMBL document CHEMBL3988442, “University of Dundee, Small-Polar-MMV Screening Library” (2021).
# In all, about 66,000 compounds went through this assay and about 960 (1.5%) showed an effect of 50% or more. The sample holds strong results, similar compounds and a random draw of the others, so the mix is not that of the screen.
# System: Trypanosoma brucei
# Experiment: Trypanosoma brucei 72 hour study
# Format: functional, organism-based
# Set-up: scale not given: in the data most compounds retested in dose-response had high values
smiles,measurement,setting,value
COCc1nc2cc(NCc3ccc(C)o3)ccc2o1,Percent Effect,"30 µM, 30.03 µM",13.96%
CCC(C)CNc1ccc2oc(COC)nc2c1 (stereo not drawn),Percent Effect,"30 µM, 30.03 µM",94.42%
COCc1nc2cc(NCc3ccncc3)ccc2o1,Percent Effect,"30 µM, 30.03 µM",16.85%
Cc1cccc(C(=O)N2CCN(CCC(C)C)CC2)n1,Percent Effect,"30.3 µM, […]",-20.29%
CCCN1Cc2nc(N3CCCC3)ncc2C1=O,Percent Effect,"30 µM, 30.03 µM",35.2%
Cc1nnc2ccc(N3CCC4(CCOC4)C3)nn12 (stereo not drawn),Percent Effect,"30 µM, 30.03 µM",-17.43%
c1ccc(-c2nnc3ccc(N4CCC5(CCOC5)C4)nn23)cc1 (stereo not drawn),Percent Effect,"30 µM, 30.03 µM",81.34%
FC(F)c1nnc2ccc(N3CCC4(CCOC4)C3)nn12 (stereo not drawn),Percent Effect,"30 µM, 30.03 µM",-51.53%
c1cc(-c2n[nH]cc2-c2ccnc(N3CCCCCC3)n2)ccn1,Percent Effect,"30.3 µM, […]",36.75%
CCOC(=O)N1CCN(C(=O)c2sc(-c3ccccc3F)nc2C)CC1,Percent Effect,"30 µM, 30.03 µM",51.23%
Cc1nc(-c2ccccc2F)sc1C(=O)N1CCN(C)CC1,Percent Effect,"30 µM, 30.03 µM",37.21%
CC(=O)N1CCN(C(=O)c2sc(-c3ccccc3F)nc2C)CC1,Percent Effect,"30 µM, 30.03 µM",-46.44%
CC(=O)N1CCO[C@H]2[C@H](OCCCn3cccn3)CC[C@@H]21.O=C(O)C(F)(F)F,Percent Effect,"30.3 µM, […]",-5.128%
COc1cccc(CN(Cc2ccco2)Cc2cnc(C)n2C)c1.O=C(O)CC(O)(CC(=O)O)C(=O)O,Percent Effect,"30.3 µM, […]",15.04%
CN1C[C@@H](C(=O)N(C)C)[C@@]2(CCc3ccccc3C(=O)N2)C1.Cl,Percent Effect,"30.3 µM, […]",-15.68%
CNc1nc(C)c(C(=O)N2CCCCC2CN2CCCCCC2)s1 (stereo not drawn),Percent Effect,"30 µM, 30.03 µM",17.59%
O=C(O)C(F)(F)F.O=C(O)C(F)(F)F.O=C(c1n[nH]c2c1CN(C1CCOC1)CC2)N1CCOCC1 (stereo not drawn),Percent Effect,"30.3 µM, […]",0.9809%
CN(C)CCN1C(=O)CCC12CCN(C(=O)c1cccnc1)CC2.O=C(O)C(F)(F)F.O=C(O)C(F)(F)F,Percent Effect,"30.3 µM, […]",75.6%
CN(C)CCN1C(=O)CCC12CCCN(C(=O)c1cccnc1)CC2.O=C(O)C(F)(F)F.O=C(O)C(F)(F)F (stereo not drawn),Percent Effect,"30.3 µM, […]",-25.41%
CN(C)CCN1C(=O)CCCC12CCCN(C(=O)c1ccncc1)C2.O=C(O)C(F)(F)F.O=C(O)C(F)(F)F (stereo not drawn),Percent Effect,"30.3 µM, […]",-7.261%
O=C(O)C(F)(F)F.c1coc(CN2CCO[C@H]3[C@H](OCC4CCCC4)CC[C@@H]32)c1,Percent Effect,"30.3 µM, […]",1.448%
Cc1csc(N2CCN(CC(=O)N3CCNC3=O)CC2C)n1 (stereo not drawn),Percent Effect,10 µM,-102.2%
CC(C)NC(=O)c1ccc2c(c1)nc1n2CCN(C(C)C)C1,Percent Effect,"30 µM, 30.03 µM",-14.37%
CC(C)NC(=O)c1ccc2c(c1)nc1n2CCN(c2ccccc2)C1,Percent Effect,"30 µM, 30.03 µM",50.34%
CC(C)NC(=O)c1ccc2c(c1)nc1n2CCN(Cc2ccco2)C1,Percent Effect,"30 µM, 30.03 µM",-8.027%
Cn1ccnc1C(=O)N[C@@H]1CN(CC2CCOCC2)[C@@H]2CCCO[C@@H]21.O=C(O)C(F)(F)F,Percent Effect,"30.3 µM, […]",-79.05%
CN(CCO)CC1COCCN1C(=O)C1(c2cccs2)CCCC1.O=CO (stereo not drawn),Percent Effect,"30.3 µM, […]",95.25%
CN(C)S(=O)(=O)N1CCC(c2n[nH]cc2-c2ccnc(N)c2)C1 (stereo not drawn),Percent Effect,"30.3 µM, […]",-8.179%
